HIV RNase H inh-1 = HIV-1 RT RNase H inhibitors, primary screen, biochemical, fluorescence | Gag-Pol polyprotein (Human immunodeficiency virus type 1 group M subtype B (isolate … | 65,000 compounds, 1.9% hits | RT-RNase H RNA/DNA duplex cleavage | AID 565, 2006 | inhibition, % at 10 µM; in the data active = inhibition above about 50%
HIV RNase H inh-2 = HIV-1 RT RNase H inhibitors, retest, confirmation, biochemical | shares compounds with HIV RNase H inh-1 | Recombinant RT RNase H, fluorescent RNA/DNA duplex cleavage | inhibition, % at 10 µM | 1,000 compounds, 39% hits; in the data active = inhibition above about 48%; inconclusive = no clear call, values can overlap the other calls
Hits are given with their value; - = inactive; ? = inconclusive. Only a selection was taken, and hits are over-represented in it overall.

SMILES	HIV RNase H inh-1	others
C=CCn1c(SCc2nc(N)nc(N3CCCCC3)n2)nnc1-c1ccco1	-
CCCCCCn1c(SCCCC)nc2c1c(=O)[nH]c(=O)n2C	-
C/C(=N\O)C(=O)NCCN1CCCCC1	-
CCC1(C)Cc2c(sc3c2c(=O)n(C)c2nnc(SCC(=O)c4ccc(Cl)cc4)n32)CO1 (stereo unspecified)	-
O=C(CSc1ccc2nnc(-c3cccnc3)n2n1)NCC1CCCO1 (stereo unspecified)	-
O=C(O)c1ccc2c(c1)NC(=O)C(N1CCCC1)S2 (stereo unspecified)	92.1	HIV RNase H inh-2=62.8
COC(=O)c1cccc(NC(=O)CSc2nnc(C)n2Cc2ccccc2)c1	-
Cc1cc(C)c2nc(Nc3nc(C)cc(=O)[nH]3)nc(C)c2c1	-
Cc1ccc(-c2csc3ncnc(Sc4nnc(CN5CCCCCC5=O)o4)c23)cc1	-
Cc1nnc(SCC(=O)NCc2ccc3c(c2)OCO3)[nH]c1=O	-
N#Cc1cccc(NC(=O)NCCc2c[nH]c3ccccc23)c1	-
CCOC(=O)N1CCN(C(=O)c2ccc3c(c2)NC(=O)C(N2CCOCC2)S3)CC1 (stereo unspecified)	-
COc1ccc(Cn2nnnc2C(c2cccnc2)N2CCN(c3ccc(O)cc3)CC2)cc1 (stereo unspecified)	80	HIV RNase H inh-2=85
O=C(NCC(c1cccs1)N1CCOCC1)c1ccc(Cl)s1 (stereo unspecified)	-
O=C(C1CC1)N1CCc2cc(Br)cc(S(=O)(=O)NCC3COc4ccccc4O3)c21 (stereo unspecified)	-
CCOC(=O)N1CCN(C(=O)Cc2ccsc2)CC1	-
O=S(=O)(c1cccs1)N1CCCc2ccccc21	-
CCOC(=O)c1c(N)sn(-c2ccccc2C)c1=S	92.0	HIV RNase H inh-2=71.3
O=C(COc1ccc(Cl)cc1)NCc1nnc(SCC(=O)N2CCCc3ccccc32)o1	-
CCOc1ccc(OCC)c(NC(=O)C2CCCN(c3nc(C)cc(C)n3)C2)c1 (stereo unspecified)	-
COc1cccc(C2CC(c3ccccc3Cl)n3ncnc3N2)c1 (stereo unspecified)	-
Cc1oc2nc(SCC(=O)NC3CCCCC3)nc(N)c2c1C	-
CCOc1ccc(-c2nnc3sc(COc4ccccc4)nn23)cc1	-
CC(C)OC(=O)c1nn2c(C(F)(F)F)cc(-c3ccc(Br)o3)nc2c1Br	66.5	HIV RNase H inh-2=-
CCCc1cc(C(=O)Nc2sc3c(c2C#N)CCC3)no1	61	HIV RNase H inh-2=70
SMILES	HIV RNase H inh-1	others
O=C(NCCCn1ccnc1)Nc1cccc(Cl)c1	-
Cc1cccc(NC(=O)Cn2c(C)c(C#N)c3ccccc32)c1C	72	HIV RNase H inh-2=63
Cc1nc(SCC(=O)CC(=O)OC(C)C)c(C#N)c(C)c1C	-
COc1ccc(OC)c(C2C3CN(C(C)C)CC=C3C(C#N)=C(N)C2(C#N)C#N)c1 (stereo unspecified)	-
CN1CCc2nc(SCC(=O)Nc3ccc(F)cc3)c(C#N)cc2C1	-
CCCCCCNS(=O)(=O)c1nc2nc(C)cc(C)n2n1	-
CCOC(=O)c1c(NC(=O)CC)sc(C(C)=O)c1C	-
O=C(CCn1c(=S)[nH]c2cc3c(cc2c1=O)OCO3)NCCN1CCCC1	-
O=C(O)c1cc(-c2ccco2)nc2ccc(Br)cc12	78	HIV RNase H inh-2=-
CCc1ccc(OCC(=O)Nc2ccc(-c3nc4ccccc4o3)c(O)c2)cc1	68.0	HIV RNase H inh-2=?
Cc1cc(C)cc(NC(=O)C2CCCN(c3nccc(C)n3)C2)c1 (stereo unspecified)	-
Cc1nc2cc(C(=O)O)ccc2s1	-
Cc1c(O)c(CN2CCCC(C)C2)cc2c3c(c(=O)oc12)CCC3 (stereo unspecified)	-
N#Cc1cc2c(nc1SCC(=O)Nc1sc3c(c1C#N)CCC3)CCCCC2	66.2	HIV RNase H inh-2=-
CC1CCCN(c2nc3c(c(=O)[nH]c(=O)n3C)n2CCCc2ccccc2)C1 (stereo unspecified)	-
Cc1[nH]n(C(C)(C)C)c(=O)c1Sc1ccc(Cl)cc1	-
CCOc1ccc(S(=O)(=O)N2CCc3ccccc3C2)cc1	-
Cc1cc(S(=O)(=O)NCCCN2CCOCC2)ccc1F	-
Cc1c2c(n3c(nc4ccccc43)c1C#N)N(Cc1ccccn1)CC2	-
CC(=O)Nc1ccc(NC(=O)CNS(=O)(=O)c2ccc(C)cc2)cc1	-
O=c1[nH]c(=S)[nH]nc1Cc1ccccc1	-
O=C(NCc1ccco1)c1nc2ccccc2s1	-
COc1ccc(C2C(C#N)=C(N)N3C(=C2C#N)Sc2ccccc23)cc1 (stereo unspecified)	86.6	HIV RNase H inh-2=60.4
CCCN(S(=O)(=O)c1ccc(OCC)cc1)S(=O)(=O)c1cccs1	-
Cc1ccc(-c2ccc(CCC(=O)O)n2Cc2ccco2)cc1	-
SMILES	HIV RNase H inh-1	others
CCOc1ccc(-n2cc(C(=O)Nc3cccc(C)n3)c3cc(OC)c(OC)cc3c2=O)cc1	-
Cc1cc(C(F)(F)F)nc(SCC(=O)Nc2ccccc2)n1	-
COc1cccc(-c2nnc(SCC(=O)Nc3ccc4c(c3)OCCO4)n2Cc2ccco2)c1	-
Cc1ccc(-n2c(-c3ccncc3)nnc2-c2cccs2)cc1	-
CCn1c(=NC(=O)c2ccc(S(=O)(=O)N3CCOCC3)cc2)sc2cccc(OC)c21	-
CCOc1cc(C(=O)N2CCN(c3ccccc3)CC2)cc(OCC)c1OCC	-
Cc1cccc(N(CC(=O)NCc2ccc3c(c2)OCO3)C(=O)CCC(=O)Nc2ccccn2)c1	-
CC1=C(SCCC#N)S/C(=C2\SC(C)=C(SCCC#N)S2)S1	72	HIV RNase H inh-2=65
OC1CC(c2ccco2)NC2(CCCCC2)C1 (stereo unspecified)	-
Cc1cc(C(=O)Nc2sc3c(c2C#N)CCCCC3)cs1	-
CCN(CCCNC(=O)CN1C(=O)COc2ccccc21)c1cccc(C)c1	-
S=c1nc(C2CCCCC2)[nH][nH]1	-
Cc1noc(NS(=O)(=O)c2ccc(NC(=O)CSc3nc4c(cc3C#N)CCC4)cc2)c1C	77.5	HIV RNase H inh-2=?
Cc1cc(C)nc(N2CCCC(C(=O)Nc3ccc4nc(C)c(C)nc4c3)C2)n1 (stereo unspecified)	-
Cc1ccc(-n2ncc3c(N4CCN(c5ccccc5)CC4)ncnc32)c(C)c1	-
CC(C)CC(C(=O)Nc1ccc2c(c1)OCCO2)N1C(=O)c2ccccc2C1=O (stereo unspecified)	-
Cc1cc(C)nc(Nc2nc3ccccc3[nH]2)n1	-
CC1(C)CN=C(N2CCN(C3=NCC(C)(C)S3)CC2)S1	-
CC(C)(C)c1ccc(C(=O)Nc2cnccn2)cc1	-
O=C(NCc1ccc(Cl)cc1)C1CCCN(S(=O)(=O)c2cnc[nH]2)C1 (stereo unspecified)	-
Clc1cccc2sc(N3CCN(c4ccccc4)CC3)nc12	-
N#Cc1c(N)sc(=S)c2c1CCCC2	67	HIV RNase H inh-2=-
OCCN1CCN(C(=S)c2ccc(Cl)c(Cl)c2)CC1	93	HIV RNase H inh-2=66
CCCC[n+]1cc(/N=C(\[O-])OC)on1	83.9	HIV RNase H inh-2=-
CCOc1ccc(-n2c(=O)c3c4c(sc3n(CC(=O)NCc3ccco3)c2=O)CCC4)cc1	57	HIV RNase H inh-2=87
CCOC(=O)N1CCC2(CC1)C(C#N)=C(N)Oc1c2c(C)nn1-c1cccc(Cl)c1	-
CCOc1ccc(-c2n[nH]c(C)c2Oc2ccc(OC)cc2)c(O)c1	-
N=c1cc(C2(O)CCCCC2)n2c(nc3ccccc32)s1	-

Screens: PubChem, University of Pittsburgh Molecular Library Screening Center
